From PubChem BioAssay (NCI)
This is part of a sample that, as a whole, favours compounds with a hit. Of some 83,000 tested, about 20% had one in any assay.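 For each line, cells grew in 96-well plates with the test compound present at a single concentration for 48 hours.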 Values without a mark were called inactive. Activity calls are given as the source filed them. The calls were made as follows: active = growth percent below 10; inactive = the rest.

Assays:
Assay in all cases: NCI-60 one-dose screen, 48 h (100 = growth as untreated, 0 = no growth, -100 = all killed)
Details in all cases: 10 µM unless noted
[1] = system: NCI-H226 lung
[2] = system: NCI-H322M lung
[3] = system: HOP-62 NSCLC
[4] = system: NCI-H460 lung
[5] = system: NCI-H522 lung
[6] = system: A549/ATCC NSCLC
[7] = system: 786-0 renal
[8] = system: COLO 205 colon
[9] = system: DU-145 prostate
[10] = system: K-562 leukemia
[11] = system: MALME-3M melanoma
[12] = system: MDA-MB-231 breast
[13] = system: RXF 393 renal
[14] = system: SF-268 CNS
[15] = system: SF-295 CNS
[16] = system: SF-539 CNS
[17] = system: UACC-257 melanoma
[18] = system: M14 melanoma
[19] = system: HCT-15 colon
[20] = system: HOP-92 NSCLC

Compound	growth [1]	growth [2]	growth [3]	growth [4]	growth [5]	growth [6]	growth [7]	growth [8]	growth [9]	growth [10]	growth [11]	growth [12]	growth [13]	growth [14]	growth [15]	growth [16]	growth [17]	growth [18]	growth [19]	growth [20]
[Cl][Ru].c1ccc(-c2cc(-c3ccccn3)nc(-c3ccccn3)c2)cc1.c1ccc(-c2ccnc3c2ccc2c(-c4ccccc4)ccnc23)cc1	-18% (active)	-6.84% (active)	25.1%	-63% (active)	-52.8% (active)	14.8%	6.1% (active)	-77.9% (active)	7.67% (active)	1.44% (active)	-34.3% (active)	-48.4% (active)	-39% (active)	13.8%	-23.1% (active)	-20.5% (active)	-28.7% (active)	-57.1% (active)	45.8%	
CN1CCc2c(sc3ncnc(N/N=C/c4ccc(Cl)c(Cl)c4)c23)C1	56.9%	-3.96% (active)	69.7%	0.478% (active)	89.9%	21.8%	-57.1% (active)	36.1%	48.9%	27.4%	38.6%	13.7%	42.1%	61.1%	34.7%	-61.6% (active)	92.4%	-11.8% (active)	3.04% (active)	
N#Cc1nc(-c2ccccc2)oc1N1CCC(CO)C1 (centres undefined)	92.6%	88.4%	107%	103%	97.8%	95.2%	101%	116%	104%	114%	94.3%	101%	100%	97.7%	105%	93.9%	105%	106%	104%	
COc1ccccc1/C=C/C=N/NC1=NC2C(S1)N(C)C(=O)N2C (centres undefined)	55.7%	51.7%	35.6%	11.1%	-24% (active)	48.3%	44.2%	5.69% (active)	24.5%	9.44% (active)	43.8%	40%	-20.8% (active)	52%	16.2%	5.56% (active)	78.8%	19%	30.4%	
COc1cc(/C=C/C(=O)c2ccc(Cl)cc2)ccc1Oc1nc(NCCO)nc(N2CCOCC2)n1	96.5%	95.8%	92.7%	106%	96.8%	103%	101%	116%	107%	35.9%	93.5%	104%	97.8%	97.6%	101%	95.9%	114%	98.7%	98.2%	
CS(=O)(=O)c1ccc(-c2nc3ccccn3c2C=Nc2ccc(Cl)cc2)cc1	102%	76.7%	82.8%	57.7%	58.6%	72.1%	69.5%	99.6%	61.3%	23.6%	93.6%	85.5%	105%	75.4%	87.9%	84.1%	88.4%	43.8%	34.3%	
Cn1cc(-c2cc(N)n3nc(-c4cn(C)c5ccc(F)cc45)cc3n2)c2cc(F)ccc21	106%	71.2%	92%	-23.2% (active)	28.6%	18.5%	-87.7% (active)	115%	44.8%	-26.2% (active)	90.8%	3.73% (active)	26.2%	19.6%	80.1%	-58.5% (active)	101%	20.3%	4.58% (active)	
C#Cc1nc(C2=C(C)C(O)/C(=N/O)C2)cs1 (centres undefined)	107%	102%	111%	104%	15.5%	96.5%	-92.2% (active)	128%	87%	87.2%	99.5%	-28.1% (active)	93.7%	65.3%	65%	25.5%	90.7%	93.8%	88.1%	
C[C@@H](Nc1c(C#N)cnc2ccc(-c3cnc(N)nc3)cc12)c1ccccc1	18.8%	-6.52% (active)	31.1%	13.3%	-2.38% (active)	15.8%	13.5%		12.8%	16.2%	8.07% (active)	17.9%	-4.27% (active)	16.5%	2.02% (active)	3.05% (active)	33.5%	21.3%	9.79% (active)	-10.5% (active)
c1ccc2c(NCCCN3CCOCC3)c3oc4ccccc4c3nc2c1	-11.3% (active)	-17.5% (active)	-13.4% (active)	0.606% (active)	-52.8% (active)	-62.1% (active)	6.38% (active)		2.98% (active)	2.74% (active)	-25.9% (active)	-27.9% (active)	-76.2% (active)	-3.87% (active)	-17.6% (active)	-29.5% (active)	-7.26% (active)	-32% (active)	0.78% (active)	-22.9% (active)
CN1CCN(Cc2ccc(NC(=O)c3cncc(C#Cc4cnc5ccc(N6CCSCC6)nn45)c3)cc2C(F)(F)F)CC1	-24.7% (active)	-23.9% (active)	-31.1% (active)	-46.6% (active)	-75.4% (active)	-24.5% (active)	-77.7% (active)	-87.9% (active)	-83.2% (active)	-16.2% (active)	-62.6% (active)	-38.4% (active)	-87.3% (active)	-52.9% (active)	-36.2% (active)	-94.2% (active)	31.1%	-81.6% (active)	-38.9% (active)	
Nc1cc(-c2c[nH]c3ccccc23)nc2cc(-c3c[nH]c4ccccc34)nn12	67.3%	80.8%	95.3%	4.94% (active)	43%	58.3%	46.8%	49.4%	40.2%	4.17% (active)	64.5%	48.2%	38.2%	75.2%	34.8%	32.4%	70.2%	29.3%	6.35% (active)	
C#Cc1nc(C2=C(C)C(=O)/C(=N/OC(C)=O)C2)cs1	107%	101%	88.5%	98.5%	82.6%	96.3%	-94.5% (active)		85.7%	84%	86.1%	30.3%	85.1%	82.2%	56.1%	58.4%	86.5%	85.2%	88.1%	50%
COc1cc(-c2ccc3ncnc(NC(C)c4ccccc4)c3c2)cnc1OC (centres undefined)	52.8%	15.4%	44.4%	64.5%	40.9%	41.9%	44.2%	72.9%	37.2%	76.3%	56.3%	36.1%	26%	44.9%	37.1%	47.2%	78.8%	68%	52.9%	
CCOC(=O)c1c(Nc2ccccc2)nn2c(N)c(C#N)c(-c3ccccc3)nc12	83.3%	94.8%	97.7%	93.2%	89.7%	97%	79.5%	87.4%	81.1%	48.5%	96%	63.9%	68.3%	87.4%	81.3%	82.2%	111%	89%	52.4%	
CCCC(=O)NC(c1cccnc1)c1cc(C)c2cccnc2c1O (centres undefined)	52.6%	32.4%	34.4%	19.3%	22.2%	48.4%	38.9%	12.7%	47.2%	22.6%	53.1%	35.5%	81.9%	42.1%	32.3%	23.3%	20.9%	27.5%	24.2%	
